Sm TGR block = blocks Schistosoma mansoni thioredoxin glutathione reductase. purified TGR, DTNB reduction, TNB absorbance 405 nm. Potency, µM (doses to about 114 µM), inactives show top-dose activity change, negative = inhibition, usual class: inhibitors. 360,000 tested, 3% active; note: % is set by controls: 0 for no effect and ±100 for the full control effect; nearly all actives have a fitted effect of over 60% in size
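Kinetic colorimetric format: TGR-catalysed, NADPH-driven DTNB reduction monitored via TNB absorbance. Enzyme dispensed at 20 nM; compound exposure 15 min at room temperature before reaction start.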
RE007 growth inh = less growth of the S. pombe RE007 Vpr strain | 360,000 tested, 0.21% active | Potency, µM (series often up to 92.2 µM), for inactives: top-dose activity change, negative = less growth, hits mostly inhibitors | S. pombe RE007 Vpr strain, BacTiter-Glo ATP luminescence, 24 h; active = well fitted falling curve with a large enough effect; inconclusive = small, poorly fitted or top-dose-only effect; inactive = no such curve, though single readings can be large or run the other way; note: % is set by controls: 0 for no effect and ±100 for the full control effect; nearly all actives have a fitted effect of over 50% in size
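Fission yeast strain RE007, carrying one chromosomally integrated HIV-1 vpr copy, was seeded at OD 0.01 in PMG+AL medium with 23 nL pinned compound. After 24 h at 30 °C and 99% humidity, viability was read by BacTiter-Glo luminescence.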
NS1 function inh = blocks influenza NS1 protein function | 270,000 tested, 0.4% active | Potency, µM (highest dose often 46.1 µM), inactives show at the highest dose activity, positive = more growth | AID 2326; calls by dose curve; note: actives are rising curves; nearly all actives have a fitted effect of over 50% in size
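Read-out: OD600 growth recovery of NS1-expressing budding yeast. Cells grown overnight at 30C in -URA glucose medium, washed, resuspended and diluted 1:100 in 2% galactose assay medium, pH 6.0. Same strain lacking NS1 served as positive control.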
Giardia FBPA inh = inhibitors of Giardia lamblia fructose-1,6-bisphosphate aldolase. Potency, µM (titrated, usually from 59.6 µM), inactives show at the highest dose activity, negative = inhibition, hits mostly inhibitors. A8B2U2. purified Giardia FBPA. 290,000 tested, 0.71% active. AID 2451; note: % is set by controls: 0 for no effect and ±100 for the full control effect; nearly all actives have a fitted effect of over 55% in size
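Giardia FBPA (40 nM reagent) was preincubated 10 min at RT with compound (up to 57.5 uM final), then substrate plus GAPDH/TPI/NAD/arsenate coupling system with diaphorase/resazurin was added; resorufin fluorescence (525/598 nm) was read after 20 min.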
TbPYK inhibitor = blocks Trypanosoma brucei pyruvate kinase; TbPYK enzyme, Kinase-Glo Plus ATP luminescence, 45 min; Potency, µM (doses to about 76.8 µM), for the others: at the top dose activity, negative = inhibition, actives largely listed as inhibitors; 410,000 tested, 0.12% active; note: % is set by controls: 0 for no effect and ±100 for the full control effect; nearly all actives have a fitted effect of over 50% in size
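Quantitative HTS: titrated library compounds versus trypanosomal pyruvate kinase in TEA buffer (pH 7.2) containing KCl, MgCl2, BSA and Tween-20. Reactions were initiated with ADP, 130 uM final. Kinase-Glo Plus luminescence was read after 45 min at RT.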
LmPK inh = LmPK (Leishmania mexicana) enzyme inhibition | purified LmPK, Kinase-Glo ATP luminescence, 1 h | Potency, µM (doses to about 57.5 µM), for the others: at the highest dose activity change, negative = inhibition, most hits filed as inhibitors | Q27686 | 290,000 tested, 0.37% active; note: % is set by controls: 0 for no effect and ±100 for the full control effect
Target sequence (Q27686 whole entry, looked up): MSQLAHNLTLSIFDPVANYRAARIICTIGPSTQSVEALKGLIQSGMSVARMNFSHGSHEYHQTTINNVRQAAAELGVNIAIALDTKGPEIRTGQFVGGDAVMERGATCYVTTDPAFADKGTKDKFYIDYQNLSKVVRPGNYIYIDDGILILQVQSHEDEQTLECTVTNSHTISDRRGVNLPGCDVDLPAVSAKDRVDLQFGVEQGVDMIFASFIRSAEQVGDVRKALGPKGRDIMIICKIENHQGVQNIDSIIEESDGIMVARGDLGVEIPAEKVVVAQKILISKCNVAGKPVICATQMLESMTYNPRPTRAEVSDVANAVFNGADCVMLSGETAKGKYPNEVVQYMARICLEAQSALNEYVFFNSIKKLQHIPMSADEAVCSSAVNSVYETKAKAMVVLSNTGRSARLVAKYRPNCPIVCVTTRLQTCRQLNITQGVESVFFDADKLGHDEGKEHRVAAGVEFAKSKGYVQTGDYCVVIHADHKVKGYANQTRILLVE
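Screened at intermediate enzyme activity to detect both inhibitors and activators: LmPK at 0.1 nM, with a 0.5 nM enzyme column as activation reference. PEP 0.5 mM, ADP 0.1 mM; ATP detected by luminescence after 1 h.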
* hit, by the source's call; u = inconclusive; x = not tested or not shown; [ ] = dose if it differs, or a comment. A selection: hits, their analogues and other compounds. The true share with any hit is near 3.5%. Unless noted, calls come from the whole dose curve; as a rule, active = well fitted curve in the direction sought with a large enough effect; inconclusive = small, poorly fitted or top-dose-only effect, or another doubt; inactive = no such curve, though single readings can be large; an effect the other way counts as inactive or inconclusive. Potency is the fitted concentration of half-maximal effect.

SMILES	Sm TGR block	RE007 growth inh	NS1 function inh	Giardia FBPA inh	TbPYK inhibitor	LmPK inh
O=C(NC(=S)NCc1ccc(F)cc1)c1ccccc1	18µM*	-26%	-20%	-1%	-9%	4%
CC(C)C(CC(=O)NCc1ccco1)c1ccco1 (stereo not given)	22µM*	-3%	-2%	-18%	-6%	6%
Cc1ccccc1NC(=O)CSc1nc(N)c(C#N)c(-c2cccs2)c1C#N	-7%	0%	-28%	3%	-8%	2%
COC(=O)c1ccc(S(=O)(=O)NCc2ccco2)n1C	35µM*	0%	4%	6%	-5%	-2%
CCCn1c2ccccc2c2cnn(CC(=O)N3CCC(C)CC3)c(=O)c21	-2%	x	x	x	-5%	x
COC(=O)c1cc(=O)c(O)c2c(O)c(O)ccc2c1	x	x	x	5µM*	x	x
Fc1ccccc1-c1n[nH]c(=S)n1/N=C/c1c[nH]c2ccccc12	0%	1%	7%	0%	u	10µM*
COc1cccc(NC(=O)C(=O)NCC(c2cccnc2)N2CCN(c3ccccc3)CC2)c1 (stereo not given)	-6%	x	x	x	-2%	x
CC(=O)N1CCc2cc(C(=O)CN3CCCN(Cc4ccc(F)cc4)C3)ccc21	45µM*	x	3%	6%	x	1%
COCCn1c(C)cc2c(c1=O)C(c1ccccc1F)C(C#N)=C(N)O2 (stereo not given)	3%	14%	-2%	0%	7%	-1%
COc1ccc2c(c1)CC/C(=C\C=C\c1ccccc1)C2=O	45µM*	-13%	-27%	u	-5%	3%
Oc1ccc(O)c(/C(=N/Nc2ccccc2)c2ccccc2)c1	6.3µM*	x	2%	-11%	x	-5%
COc1ccccc1NS(=O)(=O)c1ccc(C(=O)OCC(=O)NCc2ccco2)cc1	40µM*	0%	7%	6%	-5%	2%
C[C@@H]1CC=C[C@H]2[C@H]1C(=O)N(Cc1ccccc1)[C@H]2c1ccoc1	20µM*	-25%	-8%	-2%	1%	2%
Cc1ccc(C(=O)c2cnc3cc4c(cc3c2S(=O)(=O)c2ccccc2)OCCO4)cc1	-23%	-13%	u	-17%	-3%	1%
CCCCC/C=C\C/C=C\CCCCCCCC(=O)NC(C)C(=O)O (stereo not given)	x	x	x	4%	x	x
Cn1c(=O)c2nncnc2n(C)c1=O	0%	x	-1%	-1%	4%	0%
Cc1cc(S(=O)(=O)c2ccc([N+](=O)[O-])cn2)ccc1Br	x	u	x	x	-10%	x
CCCCN(C(=O)C(C)Oc1ccc(Br)cc1)c1c(N)n(Cc2ccccc2)c(=O)[nH]c1=O (stereo not given)	89µM*	-16%	13%	x	u	-2%
Cc1c(Cl)cnn1CC(=O)NC1C(=O)N2C(C(=O)O)=C(CSc3nnnn3C)CSC12 (stereo not given)	16µM*	3%	x	u	-14%	4%
CCOc1ccc(NC(c2ccccn2)c2oc(CO)cc(=O)c2O)cc1 (stereo not given)	10µM*	-9%	1%	u	-13%	2%
CCCOc1ccc(CNC(=O)C(NS(=O)(=O)c2cccs2)C(C)C)cc1 (stereo not given)	u	x	x	x	-8%	x
O=C(Cc1cc(=O)[nH][nH]1)N/N=C/c1c(F)cccc1Cl	4%	9%	x	-1%	-5%	10%
COc1ccc(OC)c(CCNC(=O)c2c3c(nc4ccccc24)C(=O)N(C2CCCCC2)C3)c1	-1%	x	x	x	-2%	x
Cc1nnsc1C(=O)Oc1ccccc1Cl	45µM*	x	x	x	-5%	x
SMILES	Sm TGR block	RE007 growth inh	NS1 function inh	Giardia FBPA inh	TbPYK inhibitor	LmPK inh
O=C(CSc1nnnn1C1CCCCC1)NCc1ccco1	28µM*	-13%	1%	0%	3%	8%
CN(C)CCC=C1c2ccccc2C=Cc2ccccc21	25µM*	-11%	-9%	-2%	2%	x
CCOC(=O)c1c(C)oc(NC(=O)CCl)c1C(=O)OCC	14µM*	-2%	x	-13%	7%	2%
Cc1ccc(NC(=O)CCCn2c(=O)c3cccn3c3ccccc32)c(C)c1	-8%	x	x	x	-1%	x
Cc1cc(NS(=O)(=O)c2ccc(NC(=O)/C=C/c3ccco3)cc2)nc(C)n1	4µM*	6%	0%	23%	-16%	15%
Cc1nc2cnc(N(C)C)nc2n(CCc2ccccc2)c1=O	x	x	x	1%	x	x
O=C(Cc1ccccc1)Nc1nc2ccccc2[nH]1	u	2%	0%	-3%	5%	0%
CCOC(=O)c1ccc(NC(=O)CC2C(=O)N(c3ccccc3)C(=O)N2Cc2ccc(C)cc2)cc1 (stereo not given)	14%	x	x	x	1%	x
OC[C@@H]1CCC[C@H](n2cnc3c(=S)nc[nH]c32)O1	x	x	5%	x	x	x
CCc1ccccc1OCCSc1nnc(-c2cc(OC)c(OC)c(OC)c2)o1	-13%	x	x	x	-8%	x
O=C(/C=C/c1ccco1)Nc1ccccc1N1CCOCC1	20µM*	-22%	-24%	10%	-7%	0%
Brc1ccccc1/C=N/Nc1ccccn1	50%	-5%	x	1%	-3%	-25%
CCOC(=O)COc1ccc(CC)cc1C(=O)c1ccn2nc(-c3ccc(C)cc3)cc2n1	6%	x	x	x	0%	x
CCNCc1ccccc1OCc1ccccc1	3%	-12%	-2%	1%	2%	0%
C=CCSC1=N/C(=C\c2ccc(C)o2)C(=O)S1	40µM*	u	-45%	-23%	-4%	13%
CCS(=O)(=O)c1ccc2oc(Nc3ccccc3Cl)nc2c1	6%	-27%	1%	x	-15%	-21%
CCOc1ccc(-n2cc(-c3ccc(OC)c(OC)c3)[nH]c2=S)cc1	-31%	2%	x	0%	1.1µM*	u
CCOC(=O)c1sc2ccccc2c1S(=O)(=O)NCc1ccccc1OC	-1%	x	x	x	-14%	x
Cc1ccc(Cn2ccc(NC(=O)c3cc(-c4ccc(Cl)c(Cl)c4)on3)n2)cc1	-1%	x	x	x	3%	x
CCCn1nc(NC(=O)c2ccco2)c2cc3cc(C)ccc3nc21	11µM*	-7%	-3%	-25%	0%	0%
CCc1ccc(NS(=O)(=O)c2ccc3[nH]cc(C(=O)N4CCc5ccccc54)c(=O)c3c2)cc1	-2%	-10%	-39%	13%	-4%	2%
Cc1cc(C)c2cc(CN(Cc3ccco3)C(=S)NCC3CCCO3)c(=O)[nH]c2c1 (stereo not given)	25µM*	-9%	0%	-8%	0%	8%
COc1ccc(C(=O)NC2(C(F)(F)F)C(=O)NC(C)=C2C#N)cc1 (stereo not given)	1%	x	x	x	0%	x
